# According to PubChem BioAssay AID1159580 (chemical genetic matrix, 2015):
# Hit rate of the full screen: of about 5,500 compounds, about 2,000 (36%) were called active. Inconclusive results (about 18%) are left out. The list shows a part of the results. Unmarked numbers belong to inactive results. Rule as the data show it: active = normalized growth mostly below about 0.91 (no sharp cut-off); inconclusive = no clear call, values can overlap the other calls; inactive = mostly above about 0.92.
# Assay: chemical genetic growth profiling, strain panel (AID 1159580);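 also: tested at 20 µM; growth read once vehicle control cultures reached saturation at 30 °C; 1 = growth at the plate median or of vehicle wells; lower values mean less growth of the strain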
# Settings: growth OD
smiles,measurement,setting,value
ClC1=C(Cl)C2(Cl)C3C4C=CC(C4)C3C1(Cl)C2(Cl)Cl (configuration not stated),normalized growth,"S. cerevisiae deletion strains, locus YJR075W, strain HOC1, active compounds read low",1.01
same,normalized growth,"S. cerevisiae deletion strains, locus YKL009W, strain mrt4, active compounds read low",0.953
same,normalized growth,"S. cerevisiae deletion strains, locus YKL068W, active compounds read low",0.996
same,normalized growth,"S. cerevisiae deletion strains, locus YKL085W, strain MDH1 (second series), active compounds read low",0.996
same,normalized growth,"S. cerevisiae deletion strains, locus YKL085W, strain MDH1, active compounds read low",0.996
same,normalized growth,"S. cerevisiae deletion strains, locus YKL160W, strain elf1, active compounds read low",0.998
same,normalized growth,"S. cerevisiae deletion strains, locus YKL190W, strain CNB1, active compounds read low",1
same,normalized growth,"S. cerevisiae deletion strains, locus YKR001C, strain vps1, active compounds read low",0.998
same,normalized growth,"S. cerevisiae deletion strains, locus YKR026C, strain gcn3, active compounds read low",0.997
same,normalized growth,"S. cerevisiae deletion strains, locus YKR091W, strain srl3, active compounds read low",0.996
same,normalized growth,"S. cerevisiae deletion strains, locus YLL001W, strain dnm1, active compounds read low",0.998
same,normalized growth,"S. cerevisiae deletion strains, locus YLL026W, active compounds read low",1
same,normalized growth,"S. cerevisiae deletion strains, locus YLL041C, strain sdh2, active compounds read low",0.994
same,normalized growth,"S. cerevisiae deletion strains, locus YLR027C, strain aat2, active compounds read low",1.01
same,normalized growth,"S. cerevisiae deletion strains, locus YLR039C, strain RIC1, active compounds read low",0.942
same,normalized growth,"S. cerevisiae deletion strains, locus YLR058C, strain SHM2, active compounds read low",0.991
same,normalized growth,"S. cerevisiae deletion strains, locus YLR102C, strain apc9, active compounds read low",1
same,normalized growth,"S. cerevisiae deletion strains, locus YLR113W, strain HOG1, active compounds read low",0.892
same,normalized growth,"S. cerevisiae deletion strains, locus YLR221C, strain rsa3, active compounds read low",0.985
same,normalized growth,"S. cerevisiae deletion strains, locus YLR258W, strain gsy2, active compounds read low",0.997
same,normalized growth,"S. cerevisiae deletion strains, locus YLR262C, strain YPT6 (second series), active compounds read low",0.94
same,normalized growth,"S. cerevisiae deletion strains, locus YLR262C, strain YPT6, active compounds read low",0.859
same,normalized growth,"S. cerevisiae deletion strains, locus YLR268W, strain sec22, active compounds read low",0.98
same,normalized growth,"S. cerevisiae deletion strains, locus YLR320W, strain mms22, active compounds read low",0.994
same,normalized growth,"S. cerevisiae deletion strains, locus YLR330W, strain CHS5, active compounds read low",1
same,normalized growth,"S. cerevisiae deletion strains, locus YLR342W, strain FKS1 (second series), active compounds read low",0.916
same,normalized growth,"S. cerevisiae deletion strains, locus YLR342W, strain FKS1, active compounds read low",0.995
same,normalized growth,"S. cerevisiae deletion strains, locus YLR357W, strain rsc2, active compounds read low",1.02
same,normalized growth,"S. cerevisiae deletion strains, locus YLR370C, strain arc18, active compounds read low",0.997
same,normalized growth,"S. cerevisiae deletion strains, locus YLR371W, strain rom2, active compounds read low",0.981
same,normalized growth,"S. cerevisiae deletion strains, locus YLR384C, strain iki3, active compounds read low",0.988
same,normalized growth,"S. cerevisiae deletion strains, locus YLR418C, strain cdc73, active compounds read low",0.894
same,normalized growth,"S. cerevisiae deletion strains, locus YML016C, strain PPZ1, active compounds read low",0.998
same,normalized growth,"S. cerevisiae deletion strains, locus YML032C, strain rad52, active compounds read low",0.976
same,normalized growth,"S. cerevisiae deletion strains, locus YML120C, strain ndi1, active compounds read low",1
same,normalized growth,"S. cerevisiae deletion strains, locus YML124C, strain tub3, active compounds read low",0.984
same,normalized growth,"S. cerevisiae deletion strains, locus YMR058W, strain fet3, active compounds read low",0.999
same,normalized growth,"S. cerevisiae deletion strains, locus YMR078C, strain ctf18, active compounds read low",0.979
same,normalized growth,"S. cerevisiae deletion strains, locus YMR125W, strain sto1, active compounds read low",1
same,normalized growth,"S. cerevisiae deletion strains, locus YMR129W, active compounds read low",0.998
same,normalized growth,"S. cerevisiae deletion strains, locus YMR205C, strain PFK2, active compounds read low",0.99
same,normalized growth,"S. cerevisiae deletion strains, locus YMR223W, strain ubp8, active compounds read low",0.949
same,normalized growth,"S. cerevisiae deletion strains, locus YMR231W, strain pep5, active compounds read low",0.982
same,normalized growth,"S. cerevisiae deletion strains, locus YMR263W, strain SAP30, active compounds read low",0.999
same,normalized growth,"S. cerevisiae deletion strains, locus YMR307W, strain GAS1, active compounds read low",1.07
same,normalized growth,"S. cerevisiae deletion strains, locus YNL067W, strain RPL9B, active compounds read low",1
same,normalized growth,"S. cerevisiae deletion strains, locus YNL071W, strain lat1, active compounds read low",1.01
same,normalized growth,"S. cerevisiae deletion strains, locus YNL128W, strain TEP1, active compounds read low",0.992
same,normalized growth,"S. cerevisiae deletion strains, locus YNL153C, strain GIM3, active compounds read low",1.01
same,normalized growth,"S. cerevisiae deletion strains, locus YNL183C, strain NPR1, active compounds read low",0.951
same,normalized growth,"S. cerevisiae deletion strains, locus YNL209W, strain ssb2, active compounds read low",0.997
same,normalized growth,"S. cerevisiae deletion strains, locus YNL233W, strain BNI4, active compounds read low",0.986
same,normalized growth,"S. cerevisiae deletion strains, locus YNL248C, strain rpa49, active compounds read low",1.01
same,normalized growth,"S. cerevisiae deletion strains, locus YNL250W, strain rad50, active compounds read low",0.99
same,normalized growth,"S. cerevisiae deletion strains, locus YNL271C, strain bni1, active compounds read low",0.99
same,normalized growth,"S. cerevisiae deletion strains, locus YNL298W, strain CLA4, active compounds read low",0.981
same,normalized growth,"S. cerevisiae deletion strains, locus YNL307C, strain MCK1, active compounds read low",0.48 (active)
same,normalized growth,"S. cerevisiae deletion strains, locus YNL322C, strain KRE1 (second series), active compounds read low",0.97
same,normalized growth,"S. cerevisiae deletion strains, locus YNL322C, strain KRE1, active compounds read low",1
same,normalized growth,"S. cerevisiae deletion strains, locus YNR049C, strain mso1, active compounds read low",0.995
same,normalized growth,"S. cerevisiae deletion strains, locus YNR052C, strain pop2, active compounds read low",0.979
same,normalized growth,"S. cerevisiae deletion strains, locus YOL006C, strain TOP1, active compounds read low",0.969
same,normalized growth,"S. cerevisiae deletion strains, locus YOL012C, strain htz1",1.09
same,normalized growth,"S. cerevisiae deletion strains, locus YOL147C, strain pex11, active compounds read low",0.996
same,normalized growth,"S. cerevisiae deletion strains, locus YOR001W, strain rrp6, active compounds read low",0.993
same,normalized growth,"S. cerevisiae deletion strains, locus YOR061W, strain CKA2, active compounds read low",1
same,normalized growth,"S. cerevisiae deletion strains, locus YOR069W, strain VPS5, active compounds read low",0.996
same,normalized growth,"S. cerevisiae deletion strains, locus YOR070C, strain gyp1, active compounds read low",0.982
same,normalized growth,"S. cerevisiae deletion strains, locus YOR080W, strain dia2, active compounds read low",0.989
same,normalized growth,"S. cerevisiae deletion strains, locus YOR083W, strain WHI5, active compounds read low",0.991
same,normalized growth,"S. cerevisiae deletion strains, locus YOR106W, strain vam3, active compounds read low",0.97
same,normalized growth,"S. cerevisiae deletion strains, locus YOR136W, strain idh2, active compounds read low",0.98
same,normalized growth,"S. cerevisiae deletion strains, locus YOR144C, strain elg1, active compounds read low",0.991
same,normalized growth,"S. cerevisiae deletion strains, locus YOR184W, strain ser1, active compounds read low",0.911
same,normalized growth,"S. cerevisiae deletion strains, locus YOR231W, strain MKK1, active compounds read low",1.04
same,normalized growth,"S. cerevisiae deletion strains, locus YOR265W, strain rbl2, active compounds read low",0.991
same,normalized growth,"S. cerevisiae deletion strains, locus YOR270C, strain vph1, active compounds read low",0.967
same,normalized growth,"S. cerevisiae deletion strains, locus YOR290C, strain snf2, active compounds read low",0.991
same,normalized growth,"S. cerevisiae deletion strains, locus YOR316C, strain cot1, active compounds read low",1
same,normalized growth,"S. cerevisiae deletion strains, locus YPL051W, strain arl3, active compounds read low",1.01
same,normalized growth,"S. cerevisiae deletion strains, locus YPL055C, strain LGE1, active compounds read low",0.99
same,normalized growth,"S. cerevisiae deletion strains, locus YPL078C, strain atp4, active compounds read low",1
same,normalized growth,"S. cerevisiae deletion strains, locus YPL106C, strain sse1, active compounds read low",1
same,normalized growth,"S. cerevisiae deletion strains, locus YPL240C, strain hsp82, active compounds read low",1
same,normalized growth,"S. cerevisiae deletion strains, locus YPL241C, strain CIN2, active compounds read low",1.01
same,normalized growth,"S. cerevisiae deletion strains, locus YPL256C, strain CLN2, active compounds read low",1.04
same,normalized growth,"S. cerevisiae deletion strains, locus YPR119W, strain clb2, active compounds read low",0.987
same,normalized growth,"S. cerevisiae deletion strains, locus YPR141C, strain kar3, active compounds read low",0.982
same,normalized growth,"S. cerevisiae deletion strains, locus YPR163C, strain tif3, active compounds read low",0.981
same,normalized growth,"S. cerevisiae deletion strains, locus YPR167C, strain met16, active compounds read low",0.977
same,normalized growth,"S. cerevisiae deletion strains, strain wtn01, active compounds read low",0.983
same,normalized growth,"S. cerevisiae strains, strain wild type, active compounds read low",1.01
